# Test results as given in PubChem BioAssay (NCI).
# Compounds without any hit were thinned out: in the full panel of roughly 79,000, 15% have a hit. Values without a mark were called inactive. Calls of active or inactive are those of the source. Cut-off read from the data, not from the text of the source: active = growth inhibition above about 70%; inactive = the rest.
# Columns and labels:
# [1] = NCI Yeast Anticancer Drug Screen. Data for the rad52 strain (AID 147);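 note: 0% = growth of vehicle-treated control cultures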; details: S. cerevisiae rad52 mutant growth inhibition, active compounds read high
# Outline: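 Compounds are applied to a genetically defined yeast strain lacking normal DNA damage repair, and inhibition of growth is expressed relative to cultures given vehicle only.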
# [2] = NCI Yeast Anticancer Drug Screen. Data for the wt1 strain (AID 149);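 note: 0% = growth of vehicle-treated wt1 cultures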; details: S. cerevisiae wt1 strain (SPY 50644) growth inhibition, active compounds read high
# Outline: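 The wt1 strain was treated with compounds, and growth was compared with vehicle-treated cultures to give inhibition.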
# [3] = NCI Yeast Anticancer Drug Screen. Data for the rad50EPP+ strain (AID 151);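 note: 0% = growth of vehicle-treated control cultures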; details: S. cerevisiae rad50 mutant strain, active compounds read high
# Outline: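 Compounds were applied to the rad50EPP+ yeast strain, which bears a defined DNA repair alteration, and growth inhibition was determined relative to vehicle-treated cultures.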
# [4] = NCI Yeast Anticancer Drug Screen. Data for the mgt1 strain (AID 153); details: S. cerevisiae mgt1 mutant growth inhibition, active compounds read high
# Outline: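 Strain: mgt1 yeast, one of a set carrying defined DNA damage repair or cell cycle control alterations. Compound-treated growth compared with vehicle.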
# [5] = NCI Yeast Anticancer Drug Screen. Data for the rad50 strain (AID 155);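 note: 0% = growth of vehicle-only cultures of the same strain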; details: S. cerevisiae rad50 strain growth inhibition, active compounds read high
# Outline: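 Cells are treated with compound, grown, and their growth is then scored against vehicle-only cultures of the same repair-deficient yeast strain.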
# [6] = NCI Yeast Anticancer Drug Screen. Data for the mec2-1 strain (AID 157); details: S. cerevisiae mec2-1 strain, active compounds read high
# Outline: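 Strain: mec2-1 (DNA repair/cell cycle alteration). Compound exposure, then growth measured; inhibition expressed relative to vehicle.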
# [7] = NCI Yeast Anticancer Drug Screen. Data for the rad14 strain (AID 159);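 note: 0% = growth of vehicle-treated control cultures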; details: S. cerevisiae rad14 strain growth inhibition, active compounds read high
# Outline: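 Readout: yeast growth inhibition, referenced to vehicle-only cultures. Strain bears a defined alteration in DNA damage repair.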
# [8] = NCI Yeast Anticancer Drug Screen. Data for the CLN2oe strain (AID 163);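 note: 0% = growth of vehicle-only control cultures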; details: S. cerevisiae CLN2oe strain, active compounds read high
# Outline: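 Growth of a genetically modified yeast strain is measured after compound exposure and compared with cultures given vehicle alone.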
# [9] = NCI Yeast Anticancer Drug Screen. Data for the cln2 rad14 strain (AID 165);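 note: 0% = growth equal to vehicle treated cultures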; details: S. cerevisiae cln2 rad14 strain, active compounds read high
# Outline: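 Compounds are applied to the cln2 rad14 yeast strain, and growth is then compared with that of vehicle-treated cultures to give inhibition.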
# [10] = NCI Yeast Anticancer Drug Screen. Data for the bub3 strain (AID 167); details: S. cerevisiae bub3 mutant strain, active compounds read high
# Outline: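 Part of a panel of yeast mutants defective in DNA damage repair or cell cycle regulation. Each strain is grown with compound, and inhibition is calculated relative to solvent-treated cultures.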
# [11] = NCI Yeast Anticancer Drug Screen. Data for the wt2 strain (AID 169);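 note: 0% = growth of vehicle-treated yeast cultures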; details: S. cerevisiae wt2 strain growth inhibition, active compounds read high
# Outline: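 This strain belongs to a panel of yeast strains with defined genetic alterations in DNA damage repair or cell cycle control. Compounds are applied, and growth inhibition is measured against vehicle-treated cultures.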
# [12] = NCI Yeast Anticancer Drug Screen. Data for the mlh1 strain (AID 171);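 note: 0% = growth of vehicle-treated control cultures of the same strain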; details: S. cerevisiae mlh1 strain growth inhibition, active compounds read high
# Outline: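 Growth of the mutant yeast strain after compound exposure, expressed as inhibition relative to vehicle-only controls.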
# [13] = NCI Yeast Anticancer Drug Screen. Data for the mlh1 rad18 strain (AID 175); details: S. cerevisiae mlh1 rad18 strain growth inhibition, active compounds read high
# Outline: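 Read-out is yeast growth inhibition, calculated against vehicle-only controls. The compound was applied to a strain engineered with DNA damage repair alterations.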
# [14] = NCI Yeast Anticancer Drug Screen. Data for the rad18 strain (AID 177); details: S. cerevisiae rad18 mutant growth inhibition, active compounds read high
# Outline: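 Growth of the mutant yeast strain after compound exposure, normalised to vehicle-only cultures.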
# [15] = at 5.0 µM (retest, dose inferred, filed as 0.5)
# [16] = at 50.0 µM (retest, dose inferred, filed as 5.0)
compound,measurement,setting,value
CCCC(=O)Oc1ccc(/C=N/NC(N)=S)nc1,growth inhibition,[1]; at 1.2 µM,5%
same,growth inhibition,[1]; at 3.7 µM,-9%
same,growth inhibition,[1]; at 11.0 µM,-1%
same,growth inhibition,[1]; at 33.0 µM,8%
same,growth inhibition,[1]; at 100.0 µM,4%
same,growth inhibition,[2]; at 1.2 µM,1%
same,growth inhibition,[2]; at 3.7 µM,-19%
same,growth inhibition,[2]; at 11.0 µM,1%
same,growth inhibition,[2]; at 33.0 µM,-19%
same,growth inhibition,[2]; at 100.0 µM,-24%
same,growth inhibition,[3]; at 1.2 µM,-3%
same,growth inhibition,[3]; at 3.7 µM,7%
same,growth inhibition,[3]; at 11.0 µM,0%
same,growth inhibition,[3]; at 33.0 µM,-11%
same,growth inhibition,[3]; at 100.0 µM,-9%
same,growth inhibition,[4]; at 1.2 µM,-1%
same,growth inhibition,[4]; at 3.7 µM,-5%
same,growth inhibition,[4]; at 11.0 µM,-2%
same,growth inhibition,[4]; at 33.0 µM,-6%
same,growth inhibition,[4]; at 100.0 µM,-14%
same,growth inhibition,[5]; at 1.2 µM,-9%
same,growth inhibition,[5]; at 3.7 µM,-16%
same,growth inhibition,[5]; [15],-3%
same,growth inhibition,[5]; at 11.0 µM,-17%
same,growth inhibition,[5]; at 33.0 µM,-7%
same,growth inhibition,[5]; [16],14%
same,growth inhibition,[5]; at 50.0 µM,15%
same,growth inhibition,[5]; at 100.0 µM,4%
same,growth inhibition,[6]; at 1.2 µM,-3%
same,growth inhibition,[6]; at 3.7 µM,-2%
same,growth inhibition,[6]; [15],-2%
same,growth inhibition,[6]; at 11.0 µM,-4%
same,growth inhibition,[6]; at 33.0 µM,-2%
same,growth inhibition,[6]; [16],89% (active)
same,growth inhibition,[6]; at 50.0 µM,75.2% (active)
same,growth inhibition,[6]; at 100.0 µM,42%
same,growth inhibition,[7]; at 1.2 µM,2%
same,growth inhibition,[7]; at 3.7 µM,2%
same,growth inhibition,[7]; at 11.0 µM,-17%
same,growth inhibition,[7]; at 33.0 µM,-19%
same,growth inhibition,[7]; at 100.0 µM,-21%
same,growth inhibition,[8]; at 1.2 µM,-5%
same,growth inhibition,[8]; at 3.7 µM,-7%
same,growth inhibition,[8]; at 11.0 µM,-11%
same,growth inhibition,[8]; at 33.0 µM,-6%
same,growth inhibition,[8]; at 100.0 µM,-8%
same,growth inhibition,[9]; [15],-3%
same,growth inhibition,[9]; [16],33%
same,growth inhibition,[9]; at 50.0 µM,11.3%
same,growth inhibition,[10]; at 1.2 µM,-5%
same,growth inhibition,[10]; at 3.7 µM,-6%
same,growth inhibition,[10]; [15],-4%
same,growth inhibition,[10]; at 11.0 µM,-9%
same,growth inhibition,[10]; at 33.0 µM,-20%
same,growth inhibition,[10]; [16],-14%
same,growth inhibition,[10]; at 50.0 µM,0.95%
same,growth inhibition,[10]; at 100.0 µM,-21%
same,growth inhibition,[11]; at 1.2 µM,-13%
same,growth inhibition,[11]; at 3.7 µM,-5%
same,growth inhibition,[11]; at 11.0 µM,-6%
same,growth inhibition,[11]; at 33.0 µM,6%
same,growth inhibition,[11]; at 100.0 µM,10%
same,growth inhibition,[12]; at 1.2 µM,-9%
same,growth inhibition,[12]; at 3.7 µM,-6%
same,growth inhibition,[12]; at 11.0 µM,-8%
same,growth inhibition,[12]; at 33.0 µM,-9%
same,growth inhibition,[12]; at 100.0 µM,-14%
same,growth inhibition,[13]; [15],-4%
same,growth inhibition,[13]; [16],26%
same,growth inhibition,[13]; at 50.0 µM,19.1%
same,growth inhibition,[14]; at 1.2 µM,-7%
same,growth inhibition,[14]; at 3.7 µM,2%
same,growth inhibition,[14]; at 11.0 µM,-2%
same,growth inhibition,[14]; at 33.0 µM,-8%
same,growth inhibition,[14]; at 100.0 µM,-10%
